Data taken from PubChem BioAssay (EPA / NIEHS).
Where “and” joins values, the source holds several entries; their conditions need not be identical. Equal entries are not always repeated. Some structures have more than one record in an assay (separate samples or runs), and their calls can disagree. Calls of active or inactive are those of the source. The calls were made as follows: active = hit-call score of the fitted dose curve at least 0.9, where 1 is the maximum; inactive = score below 0.9.

Columns and labels:
[1] = read-out: Interleukin-8 (IL8), CXCL8 (gene 3576); test: BSK_BF4T_IL8: BioMAP Diversity Plus: BF4T Assay for Interleukin-8 (IL8) Biomarker Activity (AID 2284263); conditions: primary human bronchial epithelial cells with fibroblasts
Outline: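 Human bronchial epithelial cells with dermal fibroblasts co-culture; IL-8 measured by ELISA 24 hours after dosing, fitted vs DMSO. Cytotoxicity tracked in parallel cultures by SRB total-protein staining.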

[2] = read-out: Interleukin-1 alpha (IL1a), IL1A (gene 3552); test: BSK_BF4T_IL1a: BioMAP Diversity Plus: BF4T Assay for Interleukin-1 alpha (IL1a) Biomarker Activity (AID 2284264); conditions: primary human bronchial epithelial cells with fibroblasts
Outline: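 Human bronchial epithelial cells co-cultured with dermal fibroblasts, dosed and read at 24 h. Secreted/surface IL-1α quantified by ELISA; gain-of-signal fitted relative to DMSO baseline. Parallel SRB total-protein staining tracked cytotoxicity.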

Decorin, DCN (gene 1634) = test: BSK_MyoF_Decorin: BioMAP Diversity Plus: MyoF Assay for Decorin Biomarker Activity (AID 2284265); conditions: primary human lung fibroblasts
Outline: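 Decorin protein was quantified by ELISA 24 h after chemical addition to primary human lung fibroblasts and analysed as increase over DMSO. Cytotoxicity was tracked in parallel cultures by SRB total-protein staining read at 560 nm.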

KRT18 (gene 3875) [3] = test: BSK_BF4T_Keratin818: BioMAP Diversity Plus: BF4T Assay for Keratin 818 Biomarker Activity (AID 2284266); conditions: primary human bronchial epithelial cells with fibroblasts
Outline: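 Co-culture of human bronchial epithelial cells and dermal fibroblasts, chemical exposure 24 h. Keratin 8/18 measured by ELISA; positive-direction fit vs DMSO. SRB total protein run in parallel cultures for cytotoxicity.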

[4] = BSK_MyoF_SRB: Viability Assessment in the BioMAP Diversity Plus: MyoF Assay (AID 2284267); conditions: primary human lung fibroblasts;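 also: total protein by SRB absorbance in parallel cultures as cytotoxicity measure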
Outline: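 Human lung fibroblasts, 24 h after chemical dosing; total protein measured by 0.1% sulforhodamine B staining after 10% TCA fixation, read at 560 nm, fitted relative to DMSO baseline.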

[5] = read-out: Matrix Metallopeptidase 1 (MMP1), MMP1 (gene 4312); test: BSK_MyoF_MMP1: BioMAP Diversity Plus: MyoF Assay for Matrix Metallopeptidase 1 (MMP1) Biomarker Activity (AID 2284268); conditions: primary human lung fibroblasts
Outline: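 Human lung fibroblasts (MyoF system) exposed to chemical for 24 h in 96-well format; MMP1 biomarker quantified by ELISA, with activity fitted in the positive direction relative to DMSO baseline.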

[6] = read-out: TIMP metallopeptidase inhibitor 1 (TIMP1), TIMP1 (gene 7076); test: BSK_MyoF_TIMP1: BioMAP Diversity Plus: MyoF Assay for TIMP metallopeptidase inhibitor 1 (TIMP1) Biomarker Activity (AID 2284269); conditions: primary human lung fibroblasts
Outline: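 Primary human lung fibroblasts, MyoF multiplex system; chemical exposure 24 h; TIMP-1 by ELISA; positive fitting direction vs DMSO control.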

[7] = read-out: Matrix Metallopeptidase 3 (MMP3), MMP3 (gene 4314); test: BSK_BF4T_MMP3: BioMAP Diversity Plus: BF4T Assay for Matrix Metallopeptidase 3 (MMP3) Biomarker Activity (AID 2284271); conditions: primary human bronchial epithelial cells with fibroblasts
Outline: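 Co-culture of human bronchial epithelial cells and dermal fibroblasts dosed 24 h; MMP-3 measured by ELISA, positive-direction fit versus DMSO. Cytotoxicity tracked by SRB total-protein staining (560 nm) in parallel cultures.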

[8] = read-out: Tissue plasminogen activator (tPA), PLAT (gene 5327); test: BSK_BF4T_tPA: BioMAP Diversity Plus: BF4T Assay for Tissue plasminogen activator (tPA) Biomarker Activity (AID 2284272); conditions: primary human bronchial epithelial cells with fibroblasts
Outline: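 tPA level quantified by ELISA at 24 h post-treatment in bronchial epithelial/dermal fibroblast co-cultures, gain of signal scored against DMSO baseline. Parallel cultures stained with 0.1% SRB (560 nm) to flag overt cytotoxicity.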

[9] = read-out: Matrix Metallopeptidase 9 (MMP9), MMP9 (gene 4318); test: BSK_BF4T_MMP9: BioMAP Diversity Plus: BF4T Assay for Matrix Metallopeptidase 9 (MMP9) Biomarker Activity (AID 2284276); conditions: primary human bronchial epithelial cells with fibroblasts
Outline: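 Co-culture of human bronchial epithelial cells and dermal fibroblasts dosed for 24 h; MMP-9 quantified by ELISA and fitted upward versus DMSO. Cytotoxicity monitored in parallel cultures by SRB total-protein staining at the biomarker time point.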

[10] = read-out: Interleukin-8 (IL8), CXCL8 (gene 3576); test: BSK_IMphg_IL8: BioMAP Diversity Plus: IMphg Assay for Interleukin-8 (IL8) Biomarker Activity (AID 2284277); conditions: primary human endothelial cells with macrophages
Outline: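 Co-culture of human venular endothelial cells and macrophages exposed to chemicals for 24 h; IL-8 quantified by ELISA and compared against the DMSO baseline, with SRB total-protein staining in parallel cultures for cytotoxicity.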

[11] = read-out: Intercellular Adhesion Molecule 1 (ICAM1), ICAM1 (gene 3383); test: BSK_BE3C_ICAM1: BioMAP Diversity Plus: BE3C Assay for Intercellular Adhesion Molecule 1 (ICAM1) Biomarker Activity (AID 2284278); conditions: primary human bronchial epithelial cells;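 also: cell-surface ICAM-1 protein level quantified by ELISA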
Outline: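 Primary human bronchial epithelial cells in BE3C system, 24 h after chemical dosing; cell-surface ICAM-1 measured by ELISA relative to DMSO. Parallel SRB staining (0.1% SRB after 10% TCA fixation, read at 560 nm) assessed cytotoxicity.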

[12] = read-out: Interferon-inducible T-cell alpha chemoattractant (ITAC), CXCL11 (gene 6373); test: BSK_BE3C_ITAC: BioMAP Diversity Plus: BE3C Assay for Interferon-inducible T-cell alpha chemoattractant (ITAC) Biomarker Activity (AID 2284279); conditions: primary human bronchial epithelial cells
Outline: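 Steps: dose human bronchial epithelial cells with chemical; incubate 24 h; measure I-TAC by ELISA; fit endpoint in positive direction against DMSO control. Cytotoxicity was checked in parallel cultures by SRB staining at harvest.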

[13] = read-out: Interleukin-8 (IL8), CXCL8 (gene 3576); test: BSK_BE3C_IL8: BioMAP Diversity Plus: BE3C Assay for Interleukin-8 (IL8) Biomarker Activity (AID 2284280); conditions: primary human bronchial epithelial cells
Outline: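 Primary human bronchial epithelial cells (BE3C system) exposed 24 h; IL-8 measured by ELISA and fitted in positive direction versus DMSO. Overt cytotoxicity assessed by SRB total-protein staining in parallel cultures.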

[14] = read-out: Epidermal growth factor receptor (EGFR), EGFR (gene 1956); test: BSK_BE3C_EGFR: BioMAP Diversity Plus: BE3C Assay for Epidermal growth factor receptor (EGFR) Biomarker Activity (AID 2284281); conditions: primary human bronchial epithelial cells
Outline: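 Human primary bronchial epithelial cells (BE3C system) dosed with chemicals; EGFR measured by ELISA at 24 h, fitted in the positive direction relative to DMSO. Cytotoxicity tracked in parallel cultures by SRB total-protein staining.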

KRT18 (gene 3875) [15] = test: BSK_BE3C_Keratin818: BioMAP Diversity Plus: BE3C Assay for Keratin 818 Biomarker Activity (AID 2284282); conditions: primary human bronchial epithelial cells
Outline: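 Primary human bronchial epithelial cells treated 24 h; Keratin 8/18 quantified by ELISA, fit relative to DMSO. Cytotoxicity tracked in parallel cultures by sulforhodamine B total-protein staining.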

[16] = read-out: Plasminogen Activator Inhibitor-1 (PAI1), SERPINE1 (gene 5054); test: BSK_BF4T_PAI1: BioMAP Diversity Plus: BF4T Assay for Plasminogen Activator Inhibitor-1 (PAI1) Biomarker Activity (AID 2284273); conditions: primary human bronchial epithelial cells with fibroblasts
Outline: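 Co-culture of human bronchial epithelial cells and dermal fibroblasts exposed to compound for 24 h. PAI-1 measured by ELISA; activity fitted in positive direction versus DMSO. Parallel SRB staining assessed overt cytotoxicity.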

[17] = BSK_BF4T_SRB: Viability Assessment in the BioMAP Diversity Plus: BF4T Assay (AID 2284274); conditions: primary human bronchial epithelial cells with fibroblasts
Outline: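 Co-culture of human bronchial epithelial cells and dermal fibroblasts (BioMAP BF4T) exposed 24 h. Total protein by sulforhodamine B staining (0.1% SRB after 10% TCA fixation, 560 nm) in parallel cultures; fitted vs DMSO.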

Measured: AC50

OCC(F)(F)C(F)(F)C(F)(F)C(F)(F)C(F)(F)C(F)(F)F
active: [4] 49.5 µM | [5] 47.9 µM | [14] 48.7 µM
inactive: [1] | [2] | Decorin, DCN (gene 1634) | KRT18 (gene 3875) [3] | [4] | [5] | [6] | [7] | [8] | [9] | [10] | [11] | [12] | [13] | [14] | KRT18 (gene 3875) [15]

NC(=O)C(F)(F)C(F)(F)C(F)(F)C(F)(F)F
inactive: all assays above

O=C(O)C(F)(OC(F)(F)C(F)(OC(F)(F)C(F)(F)C(F)(F)F)C(F)(F)F)C(F)(F)F (centres undefined)
inactive: [1] | [2] | Decorin, DCN (gene 1634) | KRT18 (gene 3875) [3] | [5] | [6] | [7] | [8] | [9] | [10] | [11] | [12] | [13] | [14] | KRT18 (gene 3875) [15]
active: [13] 0.025 µM

C=CC(F)(F)C(F)(F)C(F)(F)C(F)(F)C(F)(F)C(F)(F)C(F)(F)C(F)(F)C=C
not listed: [6] | [16] | [17]
inactive: all other assays above

O=C(O)C=C(C(F)(F)F)C(F)(F)F
active: [8] 8.23 µM and 1.27 µM | [10] 6.29 µM and 10.8 µM
not listed: [6] | [17]
inactive: all other assays above

O=S(=O)(OCC(F)F)C(F)(F)F
not listed: [6] | [16] | [17]
inactive: all other assays above
